Results from PubChem BioAssay AID595 (National Center for Advancing Translational Sciences (NCATS), 2007).
Screen size: about 71,000 compounds; about 310 (0.44%) were called active. Another 5% or so got no clear call; they are omitted. The call rests on the fitted dose curve; in most records, active means well fitted curve in either direction with a large enough effect; inconclusive means small, poorly fitted or top-dose-only effect, or another doubt; inactive means flat fitted curve, though single readings scatter. The list comes from a sample in which actives are over-represented; it also holds similar structures and randomly drawn compounds.

test system: Hsp90 C-terminal peptide / TPR2A (Hop) interaction, human; experiment: qHTS Assay for Disrupters of an Hsp90 Co-Chaperone Interaction; settings: AlphaScreen TPR2A-His6 binding biotin-Hsp90 C-terminal peptide; series mostly up to 57 µM
From the text: NIH Chemical Genomics Center [NCGC]
NIH Molecular Libraries Screening Centers Network [MLSCN]
Hsp90 (heat shock protein 90) is the essential molecular chaperone and it accounts for 1-2% of all cytosolic proteins and is critical for the activity of diverse cellular proteins that are involved in a variety of cellular processes, including development, cell cycle, and steroid hormone signaling. Its client proteins include signaling kinases such as IGF1R, Akt, v-Src, Raf-1; regulators of cell survival such as Bcr-Abl; and transcription factors such as mutated p53, estrogen and progesterone receptors. Hsp90 has emerged as an important target for cancer treatment due to its essential role in maintaining transformation and regulating the function of oncogenic signaling proteins.
The in vivo function of Hsp90 is regulated by the binding and hydrolysis of ATP at its N-terminal. Geldanamycin binds to ATP site and inhibit Hsp90 function. Geldanamycin and its analogues are under clinical trials in cancer patients.
This domain contains the binding site for tetratricopeptide repeat (TPR) domains on HOP (Hsp Organizing Protein). TPR is a structural motif used by a significant number of cochaperones by which the in vivo function of Hsp90 is regulated. TPR2A on HOP binds specifically to MEEVD motif of the C-terminal of Hsp90.
A homogeneous AlphaScreen is developed to assess the interaction between TPR2A and MEEVD motif of the C-terminal of Hsp90 by using the isolated TPR2A domain and a synthesized 20mer Hsp90 C terminal peptide. AlphaScreen is two bead-based proximity-dependent chemical energy transfer luminescent assay platform. TPR2A-His-6 and biotinylated Hsp90 C terminal peptide will bring streptavidin donor beads and nickel chelate acceptor beads to a proximity range (less than 200 nm), and subsequently lead a chemical luminescent reaction upon exciting donor beads with 680 nm laser. Inhibition of TPR2A and MEEVD motif interaction by small molecules could attenuate or abolish this chemical luminescent reaction.
Counter screening: Biotinylated-His-6 (PerkinElmer) can be utilized as a counter screen, as it serves as a linker to bring streptavidin beads and nickel chelate beads together. The counter screen can exclude alpha screen platform false positives due to small molecules being metal chelators, biotin analogues and imidazole analogues, or due to interfering with oxygen release from donor beads. Such an assay should be utilized to qualify any activity observed in this screen.
NCGC Assay Protocol Summary:
The assay was performed on 1536-well white plate (untreated solid bottom). Liquids were dispensed by 1536-well plate washer (Kalypsys, San Diego, CA). Plates were read on EnVision (PerkinElmer, Boston, MA).TPR2A-His6 was produced using a bacteria expression system and purified using a well developed method (Ghosh et al., 2000). Hsp90 C terminal 20-mer peptide with or without an N-terminal biotin group are synthesized using automated solid phase synthesis by the Yale Keck facility. The composition of assay buffer was (in mM) 25 HEPES, 100 KCl, 2 MgCl2 and 2 DTT; 0.1% BSA and 0.01% Tween-20. TPR2A-His6 binding to biotin-Hsp90 will bring streptavidin donor beads and nickel chelate acceptor beads (PerkinElmer) together and can be measured by Alpha reading by EnVision (PerkinElmer). Free Hsp90 blocks biotin-Hsp90 binding to TPR2 and serves as a positive control in the current asssay.
The assay was performed at room temperature. All compounds were screened as titrations from […] to 46 uM final concentration. The assay was performed in 1536-well format plates (untreated white solid bottom, Corning Inc.) as follows:
Sequence,Parameter,Value,Description
1,Reagent,3 uL TPR2A-His6,Final concentration was 5nM
2,Compound,23 nL,Final titration was from 0.7 nM to 46 uM
3,Time,15 minutes,Room temperature
4,Reagent,1 uL biotin-Hsp90,With and without free Hsp90. Final concentration was 10 nM for biotin-Hsp90 and 10uM for free Hsp90.
5,Time,1 hour,Room temperature
[…]
On the % scale 0 is the no-effect control and ±100 the full control effect; potency means the concentration at half of the fitted maximal effect.

Activity change, negative = inhibition, inactive:
COC(=O)[C@@]1(Cc2ccccc2)[C@H]2c3cc(C(=O)N(C)C)n(CCSCCO)c3C[C@H]2CN1C(=O)c1ccccc1
CC(C)c1cc(CN(C)C)c(O)c(C(C)(C)C)c1 1.81% [at 11 µM]
NC1(C(=O)OCc2ccccc2)CCCC1 -2.78% [at 11 µM]
CN1CCN(c2cc(=O)n(-c3ccc(Cl)cc3)c(=O)[nH]2)CC1
Cc1ccc(/C(=C/CN2CCCC2)c2ccccn2)cc1
O=S(=O)(c1ccccc1)N1CCC2(CC1)CN(Cc1nccs1)C2
OC(CCl)CCl
N#CCCn1c(=O)c(-c2cc(F)cc(F)c2)nc2cnc(Oc3ccccc3)nc21
CC[C@]1(C)CC(=O)NC1=O
O=C(Nc1ccc(NC(=O)c2cccs2)cn1)c1ccco1
O=C(c1ccco1)N1CCC2(CC1)CN(c1ncccn1)C2
C=CC(=C)CCC=C(C)C
COc1cccc(Cn2c(=O)c(-c3ccccc3)nc3cnc(OC)nc32)c1
Cc1ccc(CNC(=O)C2CC(=O)N(C3CCCCCCC3)C2)cc1 (configuration not stated)
CS(=O)(=O)N1CCC2(CC1)CN(Cc1cc(C(F)(F)F)cc(C(F)(F)F)c1)C2
COC(=O)[C@@H]1[C@H]2C[C@H]3c4[nH]c5cc(OC)ccc5c4CCN3C[C@@H]2C[C@@H](OC(=O)c2cc(OC)c(OC)c(OC)c2)[C@@H]1OC
COc1cccc(N2C(=O)C3CCCN3C2c2ccc(F)cc2)c1 (configuration not stated)
CCC[C@H]1C(=O)N2C(N(C)C)=Nc3ccc(C)cc3N2C1=O
O=C(Nc1c2c(nn1-c1ccc(F)cc1)CS(=O)C2)C12CC3CC(CC(C3)C1)C2 (configuration not stated)
CC1=C(C(=O)OCc2ccccc2)C(c2ccc(C(F)(F)F)cc2)NC(=O)N1CCCCCC(=O)O (configuration not stated)
CCOC(=O)c1[nH]cnc1C(=O)NC1CCCCC1
O=C(NCCc1ccco1)c1nn(Cc2ccccc2)c(=O)c2ccccc12
CCN(Cc1ccncc1)C(=O)[C@@H](CO)c1ccccc1
C=CCn1c(COc2ccccc2F)nnc1SCC(=O)N1CC(=O)Nc2ccccc21
c1ccc(Oc2ccccc2)cc1
Cc1cc(=O)[nH]c(SCC(=O)N2c3ccccc3CC2C)n1 (configuration not stated)
CC(C)(O/N=C(\C(=O)N[C@@H]1C(=O)N2C(C(=O)[O-])=C(C[n+]3ccccc3)CS[C@@H]12)c1csc(N)n1)C(=O)O
Clc1ccc(Cc2nnc(-c3cccs3)o2)cc1
CCCCNc1nc(C)nc2c1nc(-c1ccccc1)n2CCCCN(CC)CC
CN1C(=O)C[C@H](c2ccccc2)C1=O

Potency, active:
COc1cc(C2C(C#N)=C(N)Oc3n[nH]c(-c4ccccn4)c32)cc(OC)c1OC (configuration not stated) 25.1 µM
O=C(Nn1cc(C(=O)N2CCN(c3ccccc3F)CC2)c2ccccc2c1=O)c1cnccn1 3.98 µM
